{
  "source": "paper PMC12864922",
  "about": "“TDP-43 directly inhibits mRNA accumulation in neurites through modulation of mRNA stability”",
  "binders": {"B1": {"name": "ENSMUSG00000061578.1458|Ksr2|90:94 (ssRNA)", "RNA": "GGGAGUUCUACAGUCCGACGAUCGCUUCGAUAUCCGCAUGCUAGAAUGAAUGGAUGAUGGAUGAAUGGAUGGGUAGGUGGGUAGAUAGGUAUAUGAAUGAAUGGAUGAAUGGAUGGGUGAAUGGAUGGAUAGCAUACUGAAUAAAUGGAUGGAUGGAUGGAUUGAUUUGUGAAUGAAUGGAUGAAUGGAUGGGUAGGUGGGUGGAUGCAUAGGCAAGUAGAUGAAUGAAUAUGUGGGUAGAAGGGUGAGUGGGUGGAUGAAUGGAUGGAUAGGUUGGUAGGUUAAUGUAUUCGUGGAUGGGUGCUCUUGCGGUCGCACUAGUGUGGAAUUCUCGGGUGUCAAGG"}, "B2": {"name": "ENSMUSG00000029636.187|Wasf3 (ssRNA)", "RNA": "GGGAGUUCUACAGUCCGACGAUCGCUUCGAUAUCCGCAUGCUAAAUUUUAAAAAGUACCUCACAAGAUAAACUUGAUUCAGCCAGUUGCCCGGGCAGAGACCUGACUUCCCCUCUCCUGCCCUGAUCCUUUUUACCAAAUGGCGAUUCCAUAGUCCUGGCUGAGGCAGGGGCUCAAAGUCCAGUGUCUGCUUUGCAAUUCUGGAAGGACAGCUGCUUAUUUAAAUAAGUCUGUGAUAUCCGCAGGCUUGGGUUACAGGGAGGACCUUGCAGAGGGACCAGGACACUGCCUUCCCUUAGGUGCACUCUUGCGGUCGCACUAGUGUGGAAUUCUCGGGUGUCAAGG"}, "B3": {"name": "ENSMUSG00000058297.290|Spock2 (ssRNA)", "RNA": "GGGAGUUCUACAGUCCGACGAUCGCUUCGAUAUCCGCAUGCUAAGAGAGAGAGAGAGAGAGAAAGAGAGAGAGAAUGAGAGAGAAUGAGAGAGAGAAUACCCGAGGGCCACCCUGAUGCCCAGGAAGAGUGAGGGCAGCCCCCUGUGUGGUGGAAGAGGCUGGGCAGCUAGCUACUGGGGACCUUGUGCUGAGGCUUCCAGGACAAAGCCCCAGUCUGGCUCUCCCCCAGCCUCUCAGGGGCACUGGCUGGUCACAUCCACUGAGUAUUGAUCGGUUGGACUUUAGGGAAGAGCCUCCUCCUUCUCUUGCGGUCGCACUAGUGUGGAAUUCUCGGGUGUCAAGG"}, "B4": {"name": "ENSMUSG00000058297.292|Spock2 (ssRNA)", "RNA": "GGGAGUUCUACAGUCCGACGAUCGCUUCGAUAUCCGCAUGCUAAGAGAGAAAGAGAGAGAGAAUGAGAGAGAAUGAGAGAGAGAAUACCCGAGGGCCACCCUGAUGCCCAGGAAGAGUGAGGGCAGCCCCCUGUGUGGUGGAAGAGGCUGGGCAGCUAGCUACUGGGGACCUUGUGCUGAGGCUUCCAGGACAAAGCCCCAGUCUGGCUCUCCCCCAGCCUCUCAGGGGCACUGGCUGGUCACAUCCACUGAGUAUUGAUCGGUUGGACUUUAGGGAAGAGCCUCCUCCUUCCCAUUCCUUUCCUCUUGCGGUCGCACUAGUGUGGAAUUCUCGGGUGUCAAGG"}, "B5": {"name": "ENSMUSG00000043670.285|Diras1 (ssRNA)", "RNA": "GGGAGUUCUACAGUCCGACGAUCGCUUCGAUAUCCGCAUGCUAGAGUGGGAGGUAGAAUGAGAGAGAGUGUGUAUUGGAAGGGAGAGAGAGAGUGUGAGAGAGUGUGAGAGAGAGACAGAGACAGAGAUAAAGGAGAUAAAGAGAGACAAAGACAUGGUCACAAAGAGACAGAGAAGCAGAAAGAAGGCUGAAGCCAGAUGACCAAGUAGGCCGGACCCCACUGUGUUCCCUUCUGUGUGCCAGGCACAGGGAGAGCCACAGCCUGAAGCCUGAGUCUGAGCAUAGCUGAGCCCUGACCUCUACUCUUGCGGUCGCACUAGUGUGGAAUUCUCGGGUGUCAAGG"}, "B6": {"name": "ENSMUSG00000058297.293|Spock2 (ssRNA)", "RNA": "GGGAGUUCUACAGUCCGACGAUCGCUUCGAUAUCCGCAUGCUAAAAGAGAGAGAGAAUGAGAGAGAAUGAGAGAGAGAAUACCCGAGGGCCACCCUGAUGCCCAGGAAGAGUGAGGGCAGCCCCCUGUGUGGUGGAAGAGGCUGGGCAGCUAGCUACUGGGGACCUUGUGCUGAGGCUUCCAGGACAAAGCCCCAGUCUGGCUCUCCCCCAGCCUCUCAGGGGCACUGGCUGGUCACAUCCACUGAGUAUUGAUCGGUUGGACUUUAGGGAAGAGCCUCCUCCUUCCCAUUCCUUUCUGCCACCUCUUGCGGUCGCACUAGUGUGGAAUUCUCGGGUGUCAAGG"}, "B7": {"name": "ENSMUSG00000043670.284|Diras1 (ssRNA)", "RNA": "GGGAGUUCUACAGUCCGACGAUCGCUUCGAUAUCCGCAUGCUAGAGGGAGAGUGGGAGGUAGAAUGAGAGAGAGUGUGUAUUGGAAGGGAGAGAGAGAGUGUGAGAGAGUGUGAGAGAGAGACAGAGACAGAGAUAAAGGAGAUAAAGAGAGACAAAGACAUGGUCACAAAGAGACAGAGAAGCAGAAAGAAGGCUGAAGCCAGAUGACCAAGUAGGCCGGACCCCACUGUGUUCCCUUCUGUGUGCCAGGCACAGGGAGAGCCACAGCCUGAAGCCUGAGUCUGAGCAUAGCUGAGCCCUGACUCUUGCGGUCGCACUAGUGUGGAAUUCUCGGGUGUCAAGG"}, "B8": {"name": "ENSMUSG00000058297.287|Spock2 (ssRNA)", "RNA": "GGGAGUUCUACAGUCCGACGAUCGCUUCGAUAUCCGCAUGCUAAGAGAGAGAGAGAGAGAGAGAGAGAGAGAGAGAGAGAAAGAGAGAGAGAAUGAGAGAGAAUGAGAGAGAGAAUACCCGAGGGCCACCCUGAUGCCCAGGAAGAGUGAGGGCAGCCCCCUGUGUGGUGGAAGAGGCUGGGCAGCUAGCUACUGGGGACCUUGUGCUGAGGCUUCCAGGACAAAGCCCCAGUCUGGCUCUCCCCCAGCCUCUCAGGGGCACUGGCUGGUCACAUCCACUGAGUAUUGAUCGGUUGGACUUUACUCUUGCGGUCGCACUAGUGUGGAAUUCUCGGGUGUCAAGG"}, "B9": {"name": "ENSMUSG00000043670.283|Diras1 (ssRNA)", "RNA": "GGGAGUUCUACAGUCCGACGAUCGCUUCGAUAUCCGCAUGCUAGAGAGGGAGGGAGAGUGGGAGGUAGAAUGAGAGAGAGUGUGUAUUGGAAGGGAGAGAGAGAGUGUGAGAGAGUGUGAGAGAGAGACAGAGACAGAGAUAAAGGAGAUAAAGAGAGACAAAGACAUGGUCACAAAGAGACAGAGAAGCAGAAAGAAGGCUGAAGCCAGAUGACCAAGUAGGCCGGACCCCACUGUGUUCCCUUCUGUGUGCCAGGCACAGGGAGAGCCACAGCCUGAAGCCUGAGUCUGAGCAUAGCUGAGCUCUUGCGGUCGCACUAGUGUGGAAUUCUCGGGUGUCAAGG"}, "B10": {"name": "ENSMUSG00000058297.289|Spock2 (ssRNA)", "RNA": "GGGAGUUCUACAGUCCGACGAUCGCUUCGAUAUCCGCAUGCUAAGAGAGAGAGAGAGAGAGAGAGAGAAAGAGAGAGAGAAUGAGAGAGAAUGAGAGAGAGAAUACCCGAGGGCCACCCUGAUGCCCAGGAAGAGUGAGGGCAGCCCCCUGUGUGGUGGAAGAGGCUGGGCAGCUAGCUACUGGGGACCUUGUGCUGAGGCUUCCAGGACAAAGCCCCAGUCUGGCUCUCCCCCAGCCUCUCAGGGGCACUGGCUGGUCACAUCCACUGAGUAUUGAUCGGUUGGACUUUAGGGAAGAGCCUCCUCUUGCGGUCGCACUAGUGUGGAAUUCUCGGGUGUCAAGG"}},
  "note": "In all, about 9,900 sequences were measured (“r (bound/input frequency ratio)”: median about 0.7, highest 2% from about 6.5 on). For the sample, the highest values were picked, then their nearest neighbours and some sequences at random.",
  "data": [
    {"target": "TDP-43 (Homo sapiens, UniProt Q13148 1-414)", "sequence (Q13148 whole entry)": "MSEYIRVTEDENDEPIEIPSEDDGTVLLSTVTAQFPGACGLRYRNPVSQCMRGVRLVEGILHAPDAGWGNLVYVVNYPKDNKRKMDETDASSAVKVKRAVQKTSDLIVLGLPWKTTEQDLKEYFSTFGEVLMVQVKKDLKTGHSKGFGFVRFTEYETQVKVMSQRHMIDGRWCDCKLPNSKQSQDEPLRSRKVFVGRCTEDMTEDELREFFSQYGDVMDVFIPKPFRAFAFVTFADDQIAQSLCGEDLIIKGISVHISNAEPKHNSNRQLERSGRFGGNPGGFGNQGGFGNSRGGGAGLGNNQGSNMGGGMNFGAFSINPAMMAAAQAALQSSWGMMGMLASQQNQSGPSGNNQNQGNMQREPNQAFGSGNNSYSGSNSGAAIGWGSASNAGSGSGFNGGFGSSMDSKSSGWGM", "experiment": "RNA Bind-n-Seq with designed 260-mer pool; 25 mM Tris-HCl, 150 mM KCl, 3 mM MgCl2, BSA (printed 500 mg/mL), 20 units/mL SUPERase IN; pH not stated; 500 nM RNA pool, 1 h, 4 C; TDP-43 5, 50, 500 nM; high values mean tight binding", "conditions": "protein: recombinant; tags: SBP (GST cleaved off with PreScission; pGEX-GST-SBP)", "summary_of_the_method": "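For each oligo, R gives binding as its mapped-read-normalized abundance after pulldown divided by its abundance in input. Bead-captured SBP-tagged TDP-43 (5, 50 or 500 nM) was incubated with 500 nM of an in vitro-transcribed 260-nt 3′ UTR oligo pool for 1 h at 4 °C in 25 mM Tris-HCl, 150 mM KCl, 3 mM MgCl2, BSA and SUPERase IN on streptavidin beads. Washed, biotin-eluted RNA was reverse transcribed, PCR-amplified and sequenced.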", "values": [
      {"binder": "B1", "binding signal": "6.91 R (bound/input frequency ratio)"},
      {"binder": "B2", "binding signal": "0.317 R (bound/input frequency ratio)"},
      {"binder": "B3", "binding signal": "8.79 R (bound/input frequency ratio)"},
      {"binder": "B4", "binding signal": "6.42 R (bound/input frequency ratio)"},
      {"binder": "B5", "binding signal": "6.66 R (bound/input frequency ratio)"},
      {"binder": "B6", "binding signal": "2.36 R (bound/input frequency ratio)"},
      {"binder": "B7", "binding signal": "5.75 R (bound/input frequency ratio)"},
      {"binder": "B8", "binding signal": "7.5 R (bound/input frequency ratio)"},
      {"binder": "B9", "binding signal": "4.07 R (bound/input frequency ratio)"},
      {"binder": "B10", "binding signal": "7.91 R (bound/input frequency ratio)"}
    ]}
  ]
}
